The text below walks through data of paper PMC7862700, “An all-to-all approach to the identification of sequence-specific readers for epigenetic DNA modifications on cytosine”.

Holding throughout (experiment): DAPPL (digital affinity profiling via proximity ligation, sequencing); 10 mM Tris-HCl pH 7.5, 50 mM NaCl, 1 mM DTT, 4% glycerol, room temperature, 30 min; GST-TFs on glutathione beads, 16-mer random dsDNA library, 0.1% formaldehyde crosslink after washing; high values mean tight binding
For experiment [1], the target named is T1, FEV (Homo sapiens, UniProt Q99581 1-238).
T1 sequence: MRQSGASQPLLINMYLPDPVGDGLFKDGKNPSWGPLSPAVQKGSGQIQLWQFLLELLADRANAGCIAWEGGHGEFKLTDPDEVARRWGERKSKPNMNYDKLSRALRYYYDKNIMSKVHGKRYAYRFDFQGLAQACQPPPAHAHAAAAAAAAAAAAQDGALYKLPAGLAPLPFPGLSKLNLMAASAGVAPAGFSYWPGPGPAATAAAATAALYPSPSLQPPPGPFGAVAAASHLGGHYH
The settings on record: protein: recombinant; tags: N-terminal GST; dsDNA, one strand shown. Put shortly:
(§1)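 Binding signal is each hexamer's read frequency for a factor divided by its frequency in the tag-only sample. The factors were GST-fused human transcription factors from yeast, captured on glutathione beads, DNA-barcoded and pooled with that sample. Pools were incubated with 200 nmole of a random double-stranded 16-mer DNA library in Tris/NaCl/DTT/glycerol buffer at room temperature for 30 min, then washed, crosslinked with 0.1% formaldehyde, proximity-ligated with BsaI/T4 ligase (1 h, 37 °C), PCR-amplified and sequenced on an Illumina NextSeq500.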

The target in experiment [2] is ETV5 (Homo sapiens, UniProt P41161 1-510). The settings on record: protein: recombinant; tags: N-terminal GST; dsDNA, one strand shown. Put shortly: as §1
For experiment [3], the target named is HSF1 (Homo sapiens, UniProt Q00613 1-529). The settings on record: protein: recombinant; tags: N-terminal GST; chain copies: 3; dsDNA, one strand shown. In a few lines: as §1
Experiment [4] concerns the target T2, SPIC (Homo sapiens, UniProt Q8N5J4 1-248).
T2 sequence: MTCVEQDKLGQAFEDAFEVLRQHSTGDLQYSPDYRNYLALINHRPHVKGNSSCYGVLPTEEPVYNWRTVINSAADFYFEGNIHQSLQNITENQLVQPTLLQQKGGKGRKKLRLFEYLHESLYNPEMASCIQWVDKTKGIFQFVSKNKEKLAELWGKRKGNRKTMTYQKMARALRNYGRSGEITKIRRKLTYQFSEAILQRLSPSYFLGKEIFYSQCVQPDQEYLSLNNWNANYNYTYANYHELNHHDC
The settings on record: protein: recombinant; tags: N-terminal GST; dsDNA, one strand shown. In a few lines: as §1

Experiment [5] has as its target ELF4 (Homo sapiens, UniProt Q99607 1-663). The settings on record: protein: recombinant; tags: N-terminal GST; dsDNA, one strand shown. Put shortly: as §1
Experiment [6] deals with T3, ELK4 (Homo sapiens, UniProt P28324-2 1-405).
T3 sequence: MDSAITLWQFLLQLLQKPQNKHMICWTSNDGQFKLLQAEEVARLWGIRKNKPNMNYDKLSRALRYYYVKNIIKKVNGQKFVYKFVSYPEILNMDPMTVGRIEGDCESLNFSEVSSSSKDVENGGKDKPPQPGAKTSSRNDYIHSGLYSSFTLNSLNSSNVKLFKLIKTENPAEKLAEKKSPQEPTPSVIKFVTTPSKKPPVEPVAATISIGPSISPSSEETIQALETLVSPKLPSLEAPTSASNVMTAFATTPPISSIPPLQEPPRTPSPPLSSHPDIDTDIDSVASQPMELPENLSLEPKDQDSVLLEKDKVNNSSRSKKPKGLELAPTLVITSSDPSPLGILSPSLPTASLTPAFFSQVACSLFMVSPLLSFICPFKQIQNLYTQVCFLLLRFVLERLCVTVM
The settings on record: protein: recombinant; tags: N-terminal GST; dsDNA, one strand shown. Put shortly: as §1

In experiment [7] the target is T4, ETV2 (Homo sapiens, UniProt O00321 1-342).
T4 sequence: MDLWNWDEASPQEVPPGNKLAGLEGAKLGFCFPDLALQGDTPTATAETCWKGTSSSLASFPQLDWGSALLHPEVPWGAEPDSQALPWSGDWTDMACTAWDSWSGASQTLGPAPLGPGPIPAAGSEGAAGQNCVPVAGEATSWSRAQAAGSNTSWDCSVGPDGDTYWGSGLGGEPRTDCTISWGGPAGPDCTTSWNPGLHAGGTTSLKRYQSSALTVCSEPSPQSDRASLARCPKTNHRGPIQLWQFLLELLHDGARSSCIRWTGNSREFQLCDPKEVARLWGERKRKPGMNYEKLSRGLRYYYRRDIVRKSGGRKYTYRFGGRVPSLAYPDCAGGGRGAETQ
The settings on record: protein: recombinant; tags: N-terminal GST; dsDNA, one strand shown. Put shortly:
as §1

The target of experiment [8] is T5, ELF3 (Homo sapiens, UniProt P78545 1-371).
T5 sequence: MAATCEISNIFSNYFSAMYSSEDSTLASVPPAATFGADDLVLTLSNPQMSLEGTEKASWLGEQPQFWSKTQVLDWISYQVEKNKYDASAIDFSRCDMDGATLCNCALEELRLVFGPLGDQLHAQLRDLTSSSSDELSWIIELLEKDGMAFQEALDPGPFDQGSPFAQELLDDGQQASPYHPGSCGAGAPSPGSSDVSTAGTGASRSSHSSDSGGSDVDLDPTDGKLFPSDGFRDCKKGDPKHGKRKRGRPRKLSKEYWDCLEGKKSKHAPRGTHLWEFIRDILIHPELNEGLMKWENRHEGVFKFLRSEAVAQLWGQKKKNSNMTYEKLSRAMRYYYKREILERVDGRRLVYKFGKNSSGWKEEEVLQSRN
The settings on record: protein: recombinant; tags: N-terminal GST; dsDNA, one strand shown. In a few lines:
as §1

Experiment [9] has as its target CRX (Homo sapiens, UniProt O43186 1-299). The settings on record: protein: recombinant; tags: N-terminal GST; dsDNA, one strand shown. In a few lines:
as §1

Experiment [10] deals with ETV1 (Homo sapiens, UniProt P50549 1-477). The settings on record: protein: recombinant; tags: N-terminal GST; dsDNA, one strand shown. Put shortly: as §1
Experiment [11] deals with T6, ERF (Homo sapiens, UniProt P50548 1-548).
T6 sequence: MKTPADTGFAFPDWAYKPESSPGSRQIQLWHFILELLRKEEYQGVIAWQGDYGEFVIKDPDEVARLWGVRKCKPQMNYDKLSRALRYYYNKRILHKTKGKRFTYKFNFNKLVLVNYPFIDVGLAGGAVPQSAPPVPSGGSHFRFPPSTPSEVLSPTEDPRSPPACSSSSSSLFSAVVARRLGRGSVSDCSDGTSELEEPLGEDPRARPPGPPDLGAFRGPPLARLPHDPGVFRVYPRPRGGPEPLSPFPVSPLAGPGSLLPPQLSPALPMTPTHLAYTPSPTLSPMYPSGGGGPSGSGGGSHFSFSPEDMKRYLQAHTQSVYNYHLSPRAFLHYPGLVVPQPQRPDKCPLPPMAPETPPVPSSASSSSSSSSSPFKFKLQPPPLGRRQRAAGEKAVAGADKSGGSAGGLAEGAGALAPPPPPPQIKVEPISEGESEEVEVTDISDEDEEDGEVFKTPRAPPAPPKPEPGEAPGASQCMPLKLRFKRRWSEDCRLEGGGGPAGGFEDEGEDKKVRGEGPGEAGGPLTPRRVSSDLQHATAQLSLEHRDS
The settings on record: protein: recombinant; tags: N-terminal GST; dsDNA, one strand shown. In a few lines:
as §1

Experiment [12] concerns the target T7, ETV3L (Homo sapiens, UniProt Q6ZN32 1-361).
T7 sequence: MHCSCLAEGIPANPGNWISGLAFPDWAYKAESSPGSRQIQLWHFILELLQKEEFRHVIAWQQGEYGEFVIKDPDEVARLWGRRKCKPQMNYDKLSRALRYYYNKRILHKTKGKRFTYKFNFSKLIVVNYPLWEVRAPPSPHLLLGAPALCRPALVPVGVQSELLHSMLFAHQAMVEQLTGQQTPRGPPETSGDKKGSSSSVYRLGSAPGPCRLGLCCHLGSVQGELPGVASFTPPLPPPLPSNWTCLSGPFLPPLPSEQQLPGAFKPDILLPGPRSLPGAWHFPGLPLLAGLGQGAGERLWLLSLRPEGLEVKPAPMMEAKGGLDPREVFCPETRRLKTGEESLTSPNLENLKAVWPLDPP
The settings on record: protein: recombinant; tags: N-terminal GST; dsDNA, one strand shown. In a few lines: as §1

The target in experiment [13] is T8, ETS2 (Homo sapiens, UniProt P15036 1-469).
T8 sequence: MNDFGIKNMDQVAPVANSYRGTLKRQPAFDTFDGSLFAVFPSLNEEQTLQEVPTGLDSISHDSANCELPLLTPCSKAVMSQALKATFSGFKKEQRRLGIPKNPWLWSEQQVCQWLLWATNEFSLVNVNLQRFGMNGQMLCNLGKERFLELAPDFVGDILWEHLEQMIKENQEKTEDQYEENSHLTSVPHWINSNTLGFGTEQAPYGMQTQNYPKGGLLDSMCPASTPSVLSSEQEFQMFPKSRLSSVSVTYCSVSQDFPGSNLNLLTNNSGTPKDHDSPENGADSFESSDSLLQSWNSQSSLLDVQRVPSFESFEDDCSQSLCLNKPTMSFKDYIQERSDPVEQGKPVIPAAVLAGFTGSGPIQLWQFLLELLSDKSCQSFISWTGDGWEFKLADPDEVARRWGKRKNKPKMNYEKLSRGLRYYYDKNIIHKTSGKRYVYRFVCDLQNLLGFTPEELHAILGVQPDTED
The settings on record: protein: recombinant; tags: N-terminal GST; dsDNA, one strand shown. In a few lines: as §1

Experiment [14] deals with T9, SPDEF (Homo sapiens, UniProt O95238 1-335).
T9 sequence: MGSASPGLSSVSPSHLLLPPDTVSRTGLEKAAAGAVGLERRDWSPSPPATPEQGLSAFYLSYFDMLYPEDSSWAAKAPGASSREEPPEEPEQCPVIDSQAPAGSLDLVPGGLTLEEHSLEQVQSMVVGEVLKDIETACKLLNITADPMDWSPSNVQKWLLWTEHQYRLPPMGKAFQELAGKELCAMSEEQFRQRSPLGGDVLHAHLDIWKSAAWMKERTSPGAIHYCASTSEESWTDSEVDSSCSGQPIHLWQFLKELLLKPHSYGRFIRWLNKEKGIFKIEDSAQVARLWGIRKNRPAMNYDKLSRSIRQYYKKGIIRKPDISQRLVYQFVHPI
The settings on record: protein: recombinant; tags: N-terminal GST; dsDNA, one strand shown. Put shortly: as §1

Experiment [15] deals with T10, ETV7 (Homo sapiens, UniProt Q9Y603 1-341).
T10 sequence: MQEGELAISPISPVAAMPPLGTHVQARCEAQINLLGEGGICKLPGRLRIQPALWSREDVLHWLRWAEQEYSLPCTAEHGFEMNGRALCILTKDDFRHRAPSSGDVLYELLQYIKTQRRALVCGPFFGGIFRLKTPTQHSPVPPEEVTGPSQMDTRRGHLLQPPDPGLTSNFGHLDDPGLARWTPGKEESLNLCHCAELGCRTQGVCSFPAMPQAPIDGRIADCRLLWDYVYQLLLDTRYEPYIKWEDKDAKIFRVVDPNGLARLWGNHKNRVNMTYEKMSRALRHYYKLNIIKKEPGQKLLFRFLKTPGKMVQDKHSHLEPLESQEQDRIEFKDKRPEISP
The settings on record: protein: recombinant; tags: N-terminal GST; dsDNA, one strand shown. In a few lines:
as §1

Experiment [16] concerns the target T11, ELF5 (Homo sapiens, UniProt Q9UKW6-2 1-255).
T11 sequence: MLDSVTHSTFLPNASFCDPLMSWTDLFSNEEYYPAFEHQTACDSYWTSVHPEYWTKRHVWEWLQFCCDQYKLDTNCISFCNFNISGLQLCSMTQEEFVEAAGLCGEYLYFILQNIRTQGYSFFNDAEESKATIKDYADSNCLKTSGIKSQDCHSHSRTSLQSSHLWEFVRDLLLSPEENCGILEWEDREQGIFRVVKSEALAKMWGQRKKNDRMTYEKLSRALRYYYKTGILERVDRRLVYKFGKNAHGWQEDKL
The settings on record: protein: recombinant; tags: N-terminal GST; dsDNA, one strand shown. Put shortly:
as §1

Experiment [17] deals with T12, ETV3 (Homo sapiens, UniProt P41162-2 1-143).
T12 sequence: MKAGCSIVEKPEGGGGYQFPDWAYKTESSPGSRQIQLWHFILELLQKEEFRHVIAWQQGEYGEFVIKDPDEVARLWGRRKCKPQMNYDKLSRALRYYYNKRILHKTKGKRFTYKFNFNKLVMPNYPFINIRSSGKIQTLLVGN
The settings on record: protein: recombinant; tags: N-terminal GST; dsDNA, one strand shown. In a few lines: as §1

In experiment [18] the target is ETV6 (Homo sapiens, UniProt P41212 1-452). The settings on record: protein: recombinant; tags: N-terminal GST; dsDNA, one strand shown. In a few lines: as §1
Sequence of ETV6 (P41212 whole entry): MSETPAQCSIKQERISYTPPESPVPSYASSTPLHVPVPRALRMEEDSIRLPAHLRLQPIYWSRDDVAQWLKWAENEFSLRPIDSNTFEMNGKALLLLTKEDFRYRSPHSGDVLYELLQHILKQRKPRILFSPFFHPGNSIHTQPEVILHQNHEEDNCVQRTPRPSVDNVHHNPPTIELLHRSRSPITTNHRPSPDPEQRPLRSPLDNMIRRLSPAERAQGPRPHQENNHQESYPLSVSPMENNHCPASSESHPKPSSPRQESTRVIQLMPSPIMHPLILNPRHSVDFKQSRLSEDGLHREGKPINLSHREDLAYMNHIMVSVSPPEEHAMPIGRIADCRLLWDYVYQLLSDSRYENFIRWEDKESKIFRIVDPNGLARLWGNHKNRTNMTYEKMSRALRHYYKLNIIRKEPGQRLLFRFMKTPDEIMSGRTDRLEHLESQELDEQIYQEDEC

Sequence of ELF4 (Q99607 whole entry): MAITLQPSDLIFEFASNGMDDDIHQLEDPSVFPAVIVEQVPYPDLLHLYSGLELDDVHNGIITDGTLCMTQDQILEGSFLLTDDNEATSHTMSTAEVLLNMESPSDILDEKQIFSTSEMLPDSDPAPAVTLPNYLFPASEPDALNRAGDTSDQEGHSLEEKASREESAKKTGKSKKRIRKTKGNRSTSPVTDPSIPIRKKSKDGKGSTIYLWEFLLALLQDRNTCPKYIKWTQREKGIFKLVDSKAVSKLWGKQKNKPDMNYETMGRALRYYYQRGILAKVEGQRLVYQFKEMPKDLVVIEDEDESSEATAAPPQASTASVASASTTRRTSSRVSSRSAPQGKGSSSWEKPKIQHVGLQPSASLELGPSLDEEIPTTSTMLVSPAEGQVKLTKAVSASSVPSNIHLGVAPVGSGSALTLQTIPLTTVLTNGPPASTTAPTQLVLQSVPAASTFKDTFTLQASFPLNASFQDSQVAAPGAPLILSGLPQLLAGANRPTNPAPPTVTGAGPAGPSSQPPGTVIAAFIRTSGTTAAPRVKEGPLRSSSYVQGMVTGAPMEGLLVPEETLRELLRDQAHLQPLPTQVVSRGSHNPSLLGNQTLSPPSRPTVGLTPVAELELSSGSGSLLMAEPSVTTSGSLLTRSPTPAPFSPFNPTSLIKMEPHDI
Sequence of HSF1 (Q00613 whole entry): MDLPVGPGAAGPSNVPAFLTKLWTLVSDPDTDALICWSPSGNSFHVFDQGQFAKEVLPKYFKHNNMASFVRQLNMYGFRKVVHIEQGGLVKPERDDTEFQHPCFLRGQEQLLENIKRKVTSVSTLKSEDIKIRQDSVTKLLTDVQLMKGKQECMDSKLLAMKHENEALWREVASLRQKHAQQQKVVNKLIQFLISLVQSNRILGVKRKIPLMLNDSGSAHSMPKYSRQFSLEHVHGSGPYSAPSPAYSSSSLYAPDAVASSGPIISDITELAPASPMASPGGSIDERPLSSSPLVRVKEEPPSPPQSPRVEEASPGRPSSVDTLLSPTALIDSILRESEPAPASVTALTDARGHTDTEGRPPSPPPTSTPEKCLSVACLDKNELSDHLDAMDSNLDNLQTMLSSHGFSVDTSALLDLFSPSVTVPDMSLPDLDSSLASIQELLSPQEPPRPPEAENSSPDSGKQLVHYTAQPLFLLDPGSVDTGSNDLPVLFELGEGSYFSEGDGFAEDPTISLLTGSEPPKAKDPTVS
Sequence of ETV1 (P50549 whole entry): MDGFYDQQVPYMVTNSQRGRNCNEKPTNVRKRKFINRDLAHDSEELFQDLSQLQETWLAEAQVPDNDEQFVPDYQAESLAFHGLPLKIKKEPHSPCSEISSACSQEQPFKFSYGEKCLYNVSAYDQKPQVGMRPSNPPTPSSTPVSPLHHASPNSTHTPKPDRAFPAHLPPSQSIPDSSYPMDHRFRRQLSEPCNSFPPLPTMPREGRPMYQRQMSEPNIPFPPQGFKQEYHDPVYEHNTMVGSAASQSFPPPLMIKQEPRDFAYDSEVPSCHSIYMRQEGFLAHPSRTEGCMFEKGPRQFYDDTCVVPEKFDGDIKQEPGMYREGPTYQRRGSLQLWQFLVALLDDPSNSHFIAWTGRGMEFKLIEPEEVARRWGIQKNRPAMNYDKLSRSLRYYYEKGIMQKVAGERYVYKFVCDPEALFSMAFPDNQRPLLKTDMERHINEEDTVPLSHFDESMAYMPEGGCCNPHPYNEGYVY
Sequence of CRX (O43186 whole entry): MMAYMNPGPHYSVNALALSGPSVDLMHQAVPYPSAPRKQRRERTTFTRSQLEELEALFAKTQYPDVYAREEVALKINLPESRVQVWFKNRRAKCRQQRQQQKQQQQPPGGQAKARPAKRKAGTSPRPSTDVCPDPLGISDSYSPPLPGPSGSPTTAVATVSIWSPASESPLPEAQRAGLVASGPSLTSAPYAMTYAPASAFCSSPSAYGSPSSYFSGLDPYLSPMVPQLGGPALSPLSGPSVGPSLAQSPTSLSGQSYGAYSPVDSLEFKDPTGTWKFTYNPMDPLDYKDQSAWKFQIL
Sequence of ETV5 (P41161 whole entry): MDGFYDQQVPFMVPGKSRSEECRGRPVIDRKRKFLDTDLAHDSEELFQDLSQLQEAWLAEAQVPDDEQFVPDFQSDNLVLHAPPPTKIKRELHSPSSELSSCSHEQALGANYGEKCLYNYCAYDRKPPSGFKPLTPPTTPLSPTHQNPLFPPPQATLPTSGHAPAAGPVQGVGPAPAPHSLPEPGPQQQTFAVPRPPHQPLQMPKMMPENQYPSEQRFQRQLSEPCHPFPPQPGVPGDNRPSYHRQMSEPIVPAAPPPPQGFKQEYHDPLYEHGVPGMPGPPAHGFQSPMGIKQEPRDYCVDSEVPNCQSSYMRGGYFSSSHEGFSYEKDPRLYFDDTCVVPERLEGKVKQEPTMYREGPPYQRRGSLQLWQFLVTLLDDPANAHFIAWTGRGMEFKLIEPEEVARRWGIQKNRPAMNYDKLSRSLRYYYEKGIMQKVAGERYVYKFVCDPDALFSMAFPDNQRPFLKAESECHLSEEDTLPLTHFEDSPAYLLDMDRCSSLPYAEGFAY

As to TAAAAC, the binding signal is 1.22 fold enrichment (6-mer frequency, TF over GST control) in experiment [1]; 1.18 fold enrichment (6-mer frequency, TF over GST control) in [2]; 1.32 fold enrichment (6-mer frequency, TF over GST control) in experiment [3]; 1.29 fold enrichment (6-mer frequency, TF over GST control) in [4]; 1.16 fold enrichment (6-mer frequency, TF over GST control) in experiment [5]; 1.15 fold enrichment (6-mer frequency, TF over GST control) in [6]. Further, the binding signal in experiment [7] was 1.17 fold enrichment (6-mer frequency, TF over GST control); in [8] it was 1.14 fold enrichment (6-mer frequency, TF over GST control); in experiment [9], 1.66 fold enrichment (6-mer frequency, TF over GST control); in [10], 1.18 fold enrichment (6-mer frequency, TF over GST control); in experiment [11] it was 1.22 fold enrichment (6-mer frequency, TF over GST control); in experiment [12] it was 1.2 fold enrichment (6-mer frequency, TF over GST control). For the same sequence, the binding signal in [13] is 1.15 fold enrichment (6-mer frequency, TF over GST control); in [14] it was 1.18 fold enrichment (6-mer frequency, TF over GST control); in experiment [15] it was 1.27 fold enrichment (6-mer frequency, TF over GST control); in experiment [16], 1.12 fold enrichment (6-mer frequency, TF over GST control); in experiment [17], 1.24 fold enrichment (6-mer frequency, TF over GST control); in experiment [18] it was 1.16 fold enrichment (6-mer frequency, TF over GST control).
